Tau ThT inhib: tau fibrillization inhibition (ThT binding). recombinant tau K18 P301L, heparin-induced fibrillization, ThT fluorescence. 270,000 compounds, 2.1% hits. P10636. AID 1460. Potency, µM (titrated, usually from 57.4 µM), hits mostly inhibitors; note: nearly all actives have a fitted effect of over 55% in size
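Fibril formation assay: tau K18 P301L at 15 uM with trace Alexa 594 label, heparin inducer 20 uM, pH 7 sodium acetate buffer, 37 C for 6 hr; endpoint ThT signal.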
Tau fibril FP: tau fibrillization inhibition (FP). K18 P301L tau heparin fibrillization, Alexa594 FP, 6 h. 280,000 compounds, 0.39% hits. Potency, µM (top dose mostly 57.7 µM), most hits filed as inhibitors; note: nearly all actives have a fitted effect of over 55% in size
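Compound effects on tau fibrillization are measured by Alexa 594 fluorescence polarization (ex 555, em 632 nm). K18 P301L tau is used at 15 uM with 0.24 uM labeled tracer, and 20 uM heparin induces aggregation over 6 hr at 37 C.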
Tau fluor cs: counter-screen for tau fibril formation inhibitors. tau K18 P301L Alexa594 fluorescence, heparin fibrillization. Potency, µM (highest dose often 57.7 µM). 280,000 compounds, 0.93% hits. AID 1463; note: nearly all actives have a fitted effect of over 55% in size
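Human tau K18 P301L (15 uM unlabeled, 0.24 uM Alexa 594-labeled) in 100 mM sodium acetate pH 7 with 20 uM heparin, 6 hr at 37 C. ThT 30 uM added, 1 hr ambient; Alexa 594 FP and total fluorescence read at 555/632 nm.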
TR SRC2 fluor cs: Texas Red fluorescence interference in TRb-SRC2 counter-screen; TRb/SRC2 Texas Red total fluorescence interference; Potency, µM (highest dose often 106 µM); 280,000 compounds, 0.29% hits; AID 1479; active = well fitted curve in either direction with a large enough effect; inconclusive = small, poorly fitted or top-dose-only effect
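Human TRb ligand-binding domain at 0.6 uM with 20 nM Texas Red SRC2 peptide in Tris buffer containing 1 uM T3 and 5% DMSO, incubated with compound 5 h at ambient temperature. Total fluorescence (555/632 nm) calculated as parallel + 2 × perpendicular.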
TRb SRC2 PPI: inhibitors of human thyroid hormone receptor beta-SRC2 interaction. P10828. TRbeta-SRC2 peptide binding, fluorescence polarization; receptor liganded with 1 µM T3. Potency, µM (series often up to 106 µM), actives largely listed as inhibitors. 280,000 compounds, 0.065% hits. AID 1469; note: nearly all actives have a fitted effect of over 50% in size
Target sequence (P10828 whole entry, looked up): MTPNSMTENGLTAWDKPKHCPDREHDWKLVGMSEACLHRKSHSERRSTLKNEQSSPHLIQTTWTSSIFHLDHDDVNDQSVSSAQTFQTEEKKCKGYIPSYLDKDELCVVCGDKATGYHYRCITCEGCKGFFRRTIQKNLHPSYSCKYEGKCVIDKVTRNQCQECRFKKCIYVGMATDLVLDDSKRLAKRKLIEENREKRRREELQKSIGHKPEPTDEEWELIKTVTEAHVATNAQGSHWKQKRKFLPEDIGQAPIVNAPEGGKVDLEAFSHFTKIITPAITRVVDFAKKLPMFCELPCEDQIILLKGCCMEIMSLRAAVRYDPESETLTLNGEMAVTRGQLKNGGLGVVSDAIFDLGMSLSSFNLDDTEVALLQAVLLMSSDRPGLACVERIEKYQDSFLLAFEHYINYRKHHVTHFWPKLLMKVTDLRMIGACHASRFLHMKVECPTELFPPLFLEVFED
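Read-out is fluorescence polarization (555 nm excitation, 632 nm emission) of a Texas Red SRC2 coactivator peptide; loss of signal reflects blocked binding to human TRb ligand-binding domain in the presence of 1 uM T3.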
Tau fibril TEM: Inhibits tau K18 fibrillization by TEM grading; shares compounds with Tau ThT inhib; recombinant tau K18 P301L fibrillization, TEM grading; active compounds read high; fibril grade (0 = clumped fibrils, 4 = only tiny pieces) (test concentration not listed); 45 compounds, 70% hits;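 active = compounds whose electron micrographs showed tau fibrils broken into shorter filaments or fragments, graded high on fibril breakup; inconclusive = micrographs gave an unclear fibril picture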
tau sediment: inhibitors of human tau fibrillization, sedimentation test; recombinant tau K18 P301L (four-repeat tau fragment), sedimentation SDS-PAGE densitometry; inhibition, % at 100 µM; shares compounds with Tau ThT inhib; 110 compounds, 50% hits; in the data active = inhibition above about 40%; inconclusive = no clear call, values can overlap the other calls; inactive = below about 18%
Hits are given with their value; [ ] = another dose, or the depositor's remark. This is a sample that favours compounds with a hit; in the whole collection about 3% have one here. Unless noted, calls come from the whole dose curve; as a rule, active = well fitted curve in the direction sought with a large enough effect; inconclusive = small, poorly fitted or top-dose-only effect, or another doubt; inactive = no such curve, though single readings can be large; an effect the other way counts as inactive or inconclusive.

Screening CC(C)C(C)NC(=O)CSc1nc2scc(-c3ccco3)c2c(=O)n1-c1ccccc1 (stereo not given) returned Tau ThT inhib 8.91µM, Tau fibril FP 4.47µM, Tau fluor cs inactive, TR SRC2 fluor cs inactive, TRb SRC2 PPI inactive, Tau fibril TEM 3 and tau sediment 68.0.
CCOC(=O)c1cc(C)n(CC2CCC(C(=O)Nc3ccc(C)cc3)CC2)c1C (stereo not given) was read as Tau ThT inhib inactive, Tau fibril FP inactive, Tau fluor cs inactive, TR SRC2 fluor cs inactive and TRb SRC2 PPI inactive.
Cc1ccc(C2=NNC(=Nc3ccc(F)cc3)SC2)cc1 was read as Tau ThT inhib 15.8µM, Tau fibril FP inactive, Tau fluor cs inconclusive, TR SRC2 fluor cs inactive, TRb SRC2 PPI inactive, Tau fibril TEM 3 and tau sediment inconclusive.
Screening O=C1C(c2ccc(C(F)(F)F)cc2)=C(Nc2ccc(Cl)cc2)c2ccccc21 returned Tau ThT inhib inactive, Tau fibril FP inactive, Tau fluor cs inconclusive, TR SRC2 fluor cs inactive and TRb SRC2 PPI inactive.
Screening CC(/C=C1\SC(=S)N(NC(=O)c2cccc(O)c2)C1=O)=C\c1ccccc1 returned Tau ThT inhib 7.08µM, Tau fibril FP 14.1µM, Tau fluor cs 14.1µM[quencher], TR SRC2 fluor cs inactive, TRb SRC2 PPI inactive, Tau fibril TEM inactive and tau sediment inconclusive.
`CC12C=C(/C=C/CCc3ccco3)C(C)(C1)[C@H](CCc1ccco1)CC2=O` (stereo not given in full) gave Tau ThT inhib inactive, Tau fibril FP inactive, Tau fluor cs inactive, TR SRC2 fluor cs inactive and TRb SRC2 PPI inactive.
`CC(C)Cn1c(O)c(/C=C2\C=NN=C2c2ccccc2)sc1=S` gave Tau ThT inhib inactive, Tau fibril FP 20µM, Tau fluor cs inactive, TR SRC2 fluor cs inactive, TRb SRC2 PPI inactive and tau sediment inactive.
`CC(=O)N1CCCc2cc(S(=O)(=O)N(C)CC(=O)Nc3ccc(C(C)C)cc3)ccc21` gave Tau ThT inhib inactive, Tau fibril FP inactive, Tau fluor cs inactive, TR SRC2 fluor cs inactive and TRb SRC2 PPI inactive.
`COc1ccc2c(c1)c(CC(=O)Nc1ccc(C(C)=O)cc1)c(C)n2C(=O)c1ccc(Cl)cc1` gave Tau ThT inhib inconclusive, Tau fibril FP inconclusive, Tau fluor cs inconclusive, TR SRC2 fluor cs inactive, TRb SRC2 PPI inactive and tau sediment inactive.
`Brc1ccc(-c2csc(-c3c[nH]c4ccccc34)n2)cc1` gave Tau ThT inhib inconclusive, Tau fibril FP inactive, Tau fluor cs inconclusive, TR SRC2 fluor cs inactive and TRb SRC2 PPI inactive.
`CSCC[C@H](NC(=O)[C@H](Cc1ccc(OS(=O)(=O)O)cc1)NC(=O)[C@@H](N)CC(=O)O)C(=O)NCC(=O)N[C@@H](Cc1c[nH]c2ccccc12)C(=O)N[C@@H](CCSC)C(=O)N[C@@H](CC(=O)O)C(=O)N[C@@H](Cc1ccccc1)C(N)=O` gave TR SRC2 fluor cs inconclusive and TRb SRC2 PPI inactive.
CCCCOc1cccc(C2c3c(-c4cc(C)ccc4O)n[nH]c3C(=O)N2CCOC)c1 (stereo not given) was read as Tau ThT inhib inactive, Tau fibril FP inactive, Tau fluor cs inconclusive, TR SRC2 fluor cs inactive and TRb SRC2 PPI inactive.
COc1cc(CNCc2ccccn2)ccc1OCc1ccc(Cl)cc1Cl was read as Tau ThT inhib inactive, Tau fibril FP inactive, Tau fluor cs inactive, TR SRC2 fluor cs inactive and TRb SRC2 PPI inactive.
`Cn1ncc(Cl)c1C(=O)Nc1cccc(Cl)c1` gave Tau ThT inhib 12.6µM, Tau fibril FP inconclusive, Tau fluor cs inactive, TR SRC2 fluor cs inactive, TRb SRC2 PPI inactive, Tau fibril TEM 3 and tau sediment 93.0.
`O=C1c2ccccc2-c2cccc(C(=O)N3CCCCC3)c21` gave Tau ThT inhib inactive, Tau fibril FP inactive, Tau fluor cs inactive, TR SRC2 fluor cs inactive and TRb SRC2 PPI inactive.
Screening Cc1cc(C)c2c(-n3cccc3)c(C(=O)NCCc3ccccc3)sc2n1 returned Tau ThT inhib inactive, Tau fibril FP inconclusive, Tau fluor cs inactive, TR SRC2 fluor cs inactive and TRb SRC2 PPI inactive.
For CC(C)c1ccc(NS(=O)(=O)c2ccc3[nH]cc(C(=O)NCCc4ccccc4)c(=O)c3c2)cc1 the results were Tau ThT inhib inactive, Tau fibril FP inconclusive, Tau fluor cs inactive, TR SRC2 fluor cs inactive, TRb SRC2 PPI inactive and tau sediment inactive.
